Assay results as given in PubChem BioAssay AID489008 (National Center for Advancing Translational Sciences (NCATS), 2010).
Inconclusive results are not listed. Calls of active or inactive are those of the source. The call rests on the fitted dose curve; in most records, active means well fitted inhibition curve with a large enough effect; inconclusive means small, poorly fitted or top-dose-only effect; inactive means flat fitted curve, though single readings scatter.

biological target: Ferritin light chain (Equus caballus) (UniProt P02791); assay: Confirmation Assay for Identification of Novel General Anesthetics; details: apoferritin 1-aminoanthracene fluorescence displacement; further: nearly all actives have a fitted effect of over 40% in size
In short: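 Horse apoferritin (10 uM) pre-loaded with 1-AMA (50% saturated, PBS) exposed to compounds 10 min at room temperature; loss of 1-AMA fluorescence (380/535 nm) scaled between free and bound ligand, curves fitted with Hill equation.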
Potency means the concentration at half of the fitted maximal effect.

Chain of Ferritin light chain (Equus caballus) (P02791 2-175 limits assumed): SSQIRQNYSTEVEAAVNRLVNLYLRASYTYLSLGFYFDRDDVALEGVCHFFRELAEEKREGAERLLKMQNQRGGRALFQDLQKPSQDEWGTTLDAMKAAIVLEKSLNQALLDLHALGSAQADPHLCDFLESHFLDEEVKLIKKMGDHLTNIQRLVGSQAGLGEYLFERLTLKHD

Potency, active:
O=C(OCC(=O)C12CC3CC(CC(C3)C1)C2)c1cccnc1 22.4 µM, O=S(=O)(NCCc1ccccc1)c1ccc(Br)s1 31.6 µM, Cc1cc(C)n(Cc2ccccc2Cl)n1 12.6 µM, O=C(COC(=O)/C=C/c1ccccc1Cl)NC1CCCCCC1 6.31 µM, Cc1ccc(-c2ccc(=O)n(CC(=O)NC(C)c3ccccc3)n2)cc1 (centres undefined) 20 µM, O=C(COC(=O)CCc1ccccc1)NC12CC3CC(CC(C3)C1)C2 8.91 µM, NC(=O)COC(=O)CC12CC3CC(CC(C3)C1)C2 15.8 µM, CC1CCCN(C(=O)Nc2ccc(Br)cc2Cl)C1 (centres undefined) 28.2 µM, O=C1C2CC=CCC2C(=O)N1Cc1ccccc1Cl (centres undefined) 7.94 µM, Cc1ccc(-c2ccc(=O)n(CC(=O)NCc3ccco3)n2)cc1 11.2 µM, CC(C)(C)CC(=O)Nc1ccc(Nc2ccccc2)cc1 17.8 µM, CCN(CC)S(=O)(=O)c1ccc(C)c(C)c1 22.4 µM, Fc1ccccc1CNc1ccc(Cl)c(Cl)c1 10 µM, Cc1cc(OCC(=O)N(C)C2CCCCC2)cc(C)c1Cl 35.5 µM, Cc1ccc(NCc2ccccc2O)c(C)c1 12.6 µM, Cc1cc(C(=O)OCC(=O)N2C(C)CCCC2C)c(C)o1 (centres undefined) 14.1 µM, Cc1cc(C)n2nc(CC(=O)NC3CCCCCCC3)nc2n1 10 µM, Cc1ccc(S(=O)(=O)NCCc2ccccc2)cc1 15.8 µM, Cc1ccc(O)c(Sc2cc(C)ccc2O)c1 7.94 µM
